From PubChem BioAssay (Tox21)
Where “and” joins values, the source holds several entries; their conditions need not be identical. Equal entries are not always repeated. Results filed as inconclusive are left out. Calls of active or inactive are those of the source. Unless noted, calls come from the whole dose curve; as a rule, active = well fitted curve in the direction sought with a large enough effect in the repeat runs; inconclusive = weak or mixed curves; inactive = no such curve, though single readings can be large; an effect the other way counts as inactive or inconclusive.

Tests used:
[1] = qHTS assay to identify small molecule agonists of the peroxisome proliferator-activated receptor delta (PPARd) signaling pathway - cell viability counter screen (AID 743211); note: nearly all actives have a fitted effect of over 55% in size
How it was run: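 Tox21 library compounds, delivered in DMSO, were incubated 17 h with PPARd-bla HEK293H cells; cytotoxicity was taken from CellTiter-Glo luminescence read 30 min after reagent addition.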

[2] = biological target: Peroxisome proliferator-activated receptor delta (Homo sapiens) (UniProt Q03181); experiment: qHTS assay to identify small molecule agonists of the peroxisome proliferator-activated receptor delta (PPARd) signaling pathway (AID 743212; calls by dose curve)
Peroxisome proliferator-activated receptor delta (Homo sapiens), sequence (Q03181 whole entry, looked up): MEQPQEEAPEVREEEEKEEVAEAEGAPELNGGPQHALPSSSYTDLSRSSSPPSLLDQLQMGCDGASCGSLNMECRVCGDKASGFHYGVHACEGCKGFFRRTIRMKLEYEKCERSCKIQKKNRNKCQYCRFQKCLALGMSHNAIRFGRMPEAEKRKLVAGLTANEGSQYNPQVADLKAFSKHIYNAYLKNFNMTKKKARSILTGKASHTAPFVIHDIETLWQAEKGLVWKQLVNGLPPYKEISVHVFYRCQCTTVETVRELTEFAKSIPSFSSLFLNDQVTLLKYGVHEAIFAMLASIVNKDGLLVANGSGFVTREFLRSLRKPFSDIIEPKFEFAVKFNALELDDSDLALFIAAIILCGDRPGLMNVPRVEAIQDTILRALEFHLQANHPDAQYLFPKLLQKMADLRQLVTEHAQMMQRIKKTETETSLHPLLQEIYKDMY
How it was run: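 Beta-lactamase reporter readout: a ratiometric FRET signal from the LiveBLAzer substrate after 2 h at room temperature. Compound exposure at 37 °C in PPARδ-bla HEK293H cells driven by an upstream activator sequence.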

[3] = qHTS assay to identify small molecule antagonists of the peroxisome proliferator-activated receptor delta (PPARd) signaling pathway - cell viability counter screen (AID 743213); note: nearly all actives have a fitted effect of over 50% in size
How it was run: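 Cytotoxicity counter screen: CellTiter-Glo luminescence read 30 min after addition, in the same wells as the reporter assay. There, PPARd UAS-bla HEK293H cells (3000/well) were treated 17 h at 37 C with compound and 300 nM L165041.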

[4] = biological target: Peroxisome proliferator-activated receptor delta (Homo sapiens) (UniProt Q03181); experiment: qHTS assay to identify small molecule antagonists of the peroxisome proliferator-activated receptor delta (PPARd) signaling pathway (AID 743215; active = well fitted inhibition curve with a large enough effect in the signal ratio in the repeat runs, not every such curve was filed as active; the % refers to the signal ratio;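 note: cells stimulated with agonist L165041 at 300 nM final during compound exposure; series mostly up to about 62 µM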)
How it was run: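 HEK293H GeneBLAzer PPARd UAS-bla reporter cells; cpd + L165041 300 nM final, 17 h 37 C; LiveBLAzer B/G FRET substrate 2 h RT; fluorescence intensity read-out. Antagonist mode.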

[5] = qHTS assay to identify small molecule antagonists of the farnesoid-X-receptor (FXR) signaling pathway - cell viability counter screen (AID 743221; active = well fitted cell-killing curve with a large enough effect in the repeat runs, not every such curve was filed as active; note: nearly all actives have a fitted effect of over 50% in size)
How it was run: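 Cytotoxicity is taken from ATP luminescence (CellTiter-Glo, 30 min, room temperature) in FXR-bla HEK 293T cells previously incubated 16 h at 37 C with compound and chenodeoxycholic acid at 50 uM final.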

[6] = biological target: Vitamin D3 receptor (Homo sapiens) (UniProt P11473); experiment: qHTS assay to identify small molecule agonists of the vitamin D receptor (VDR) signaling pathway (AID 743222; calls by dose curve)
Vitamin D3 receptor (Homo sapiens), sequence (P11473 whole entry, looked up): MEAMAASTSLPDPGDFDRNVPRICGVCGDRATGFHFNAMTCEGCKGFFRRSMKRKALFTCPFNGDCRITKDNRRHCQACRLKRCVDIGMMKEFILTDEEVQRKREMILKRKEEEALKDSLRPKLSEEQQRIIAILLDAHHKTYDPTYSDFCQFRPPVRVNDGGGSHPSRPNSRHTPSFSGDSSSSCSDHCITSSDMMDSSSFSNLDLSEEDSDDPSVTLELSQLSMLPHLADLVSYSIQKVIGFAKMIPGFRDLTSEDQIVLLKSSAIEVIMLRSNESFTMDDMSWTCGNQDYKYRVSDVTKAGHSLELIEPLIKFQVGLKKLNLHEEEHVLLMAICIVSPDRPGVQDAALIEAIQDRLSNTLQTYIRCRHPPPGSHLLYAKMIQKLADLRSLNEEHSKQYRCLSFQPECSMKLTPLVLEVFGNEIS
How it was run: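 Beta-lactamase reporter readout (LiveBLAzer B/G FRET, 2 h RT) in VDR-bla cells after 16 h compound treatment at 37C, 5% CO2; cells pre-incubated 4 h before pin transfer of DMSO solutions.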

[7] = biological target: Vitamin D3 receptor (Homo sapiens) (UniProt P11473); experiment: qHTS assay to identify small molecule antagonists of the vitamin D receptor (VDR) signaling pathway (AID 743223; active = well fitted inhibition curve with a large enough effect in the signal ratio in the repeat runs, not every such curve was filed as active; the % refers to the signal ratio)
How it was run: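 Quantitative HTS in VDR-bla reporter cells stimulated with 1alpha,25-dihydroxyvitamin D3, 3 nM final. Compound exposure 16 h, 37C, 5% CO2. Read-out: beta-lactamase FRET substrate fluorescence, 2 h RT.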

[8] = qHTS assay to identify small molecule agonists of the vitamin D receptor (VDR) signaling pathway - cell viability counter screen (AID 743224); note: nearly all actives have a fitted effect of over 50% in size; note: potency is the fitted concentration of half-maximal effect
How it was run: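 Cytotoxicity counter screen: VDR-bla cells, 16 h compound exposure at 37C, 5% CO2; CellTiter-Glo luminescence, 30 min RT, same wells as bla read.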

[9] = qHTS assay to identify small molecule antagonists of the vitamin D receptor (VDR) signaling pathway - cell viability counter screen (AID 743225); note: nearly all actives have a fitted effect of over 50% in size; note: potency is the fitted concentration of half-maximal effect
How it was run: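 Same-well multiplex: following 16 h treatment of HEK 293T cells carrying a UAS-driven beta-lactamase reporter with compound and agonist (3 nM final), and a 2 h FRET substrate step, CellTiter-Glo was added and luminescence read after 30 min.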

[10] = qHTS assay to identify small molecule agonists of the NFkB signaling pathway - cell viability counter screen (AID 1159515; calls by dose curve; note: series mostly up to about 61 µM; nearly all actives have a fitted effect of over 55% in size)
How it was run: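 ME-180 NFkB-bla cells, 2,000/well; overnight attach; compound 5 hr, 37 C/5% CO2; LiveBLAzer substrate 1.5 hr RT; then CellTiter-Glo in same wells, 30 min RT, luminescence read.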

[11] = qHTS assay to identify small molecule agonists of the endoplasmic reticulum stress response signaling pathway - cell viability counter screen (AID 1159517; calls by dose curve)
How it was run: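 ESRE-bla HeLa cells (1,500/well) were plated overnight at 37 C and exposed to compounds for 5 hr. After the 2 hr beta-lactamase substrate read, CellTiter-Glo went into the same wells, and luminescence was read after 30 min at room temperature.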

[12] = qHTS assay to identify small molecule antagonists of the retinoid-related orphan receptor gamma (ROR-gamma) signaling pathway - cell viability counter screen (AID 1159520); note: nearly all actives have a fitted effect of over 50% in size
How it was run: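 Cytotoxicity was read from cellular ATP (CellTiter-Glo luminescence) after 16 hr at 37 C with 1 uM doxycycline induction. The inducer was added 2 hr after compound transfer to Tet-on ROR gamma CHO cells.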

[13] = biological target: Nuclear receptor ROR-gamma (Homo sapiens) (UniProt P51449); experiment: qHTS assay to identify small molecule antagonists of the retinoid-related orphan receptor gamma (ROR-gamma) signaling pathway (AID 1159521)
How it was run: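 Inducible-expression reporter assay: doxycycline (1 uM final) switched on RORγ in CHO cells bearing a ROR response element-luciferase construct, with test compounds present from 2 h beforehand. Decreased luminescence after 16 h defined antagonist activity.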

[14] = qHTS assay to identify small molecule agonists of the AP-1 signaling pathway - cell viability counter screen (AID 1159525; calls by dose curve; note: nearly all actives have a fitted effect of over 55% in size)
How it was run: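 Intracellular ATP by Cell Titer Glo luminescence (30 min, RT) in the same ME-180 AP-1-bla wells after the 5 h compound exposure at 37 °C. Normalised to tetra n-octyl ammonium bromide and DMSO controls.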

[15] = qHTS assay to identify small molecule agonists of the AP-1 signaling pathway (AID 1159526; calls by dose curve)
[16] = biological target: Bile acid receptor (Homo sapiens) (UniProt Q96RI1); experiment: qHTS assay to identify small molecule antagonists of the farnesoid-X-receptor (FXR) signaling pathway (AID 743217; active = well fitted inhibition curve with a large enough effect in the signal ratio in the repeat runs, not every such curve was filed as active; the % refers to the signal ratio; note: potency is the fitted concentration of half-maximal effect)
Bile acid receptor (Homo sapiens), sequence (Q96RI1 whole entry, looked up): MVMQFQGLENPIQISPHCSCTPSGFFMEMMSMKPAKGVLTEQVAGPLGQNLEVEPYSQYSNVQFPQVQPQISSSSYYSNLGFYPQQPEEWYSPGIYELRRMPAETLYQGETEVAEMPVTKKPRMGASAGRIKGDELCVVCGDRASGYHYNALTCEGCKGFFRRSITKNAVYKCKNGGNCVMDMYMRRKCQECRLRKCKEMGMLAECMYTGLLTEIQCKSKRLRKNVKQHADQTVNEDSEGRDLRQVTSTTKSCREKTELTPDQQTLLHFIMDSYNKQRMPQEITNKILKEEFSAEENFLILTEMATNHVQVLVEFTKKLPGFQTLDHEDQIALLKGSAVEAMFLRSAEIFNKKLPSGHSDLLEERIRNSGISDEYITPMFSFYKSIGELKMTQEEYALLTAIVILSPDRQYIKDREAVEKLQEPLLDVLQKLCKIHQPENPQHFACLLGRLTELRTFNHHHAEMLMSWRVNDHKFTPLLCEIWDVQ
How it was run: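 Read-out: beta-lactamase FRET fluorescence (LiveBLAzer B/G substrate, 2 h, room temperature) in GeneBLAzer FXR-UAS-bla HEK 293T cells. Compounds were co-dosed with 50 uM chenodeoxycholic acid (final) and incubated 16 h at 37 °C.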

[17] = biological target: Bile acid receptor (Homo sapiens) (UniProt Q96RI1); experiment: qHTS assay to identify small molecule agonists of the farnesoid-X-receptor (FXR) signaling pathway (AID 743220; active = well fitted activation curve with a large enough effect in the signal ratio in the repeat runs, not every such curve was filed as active; the % refers to the signal ratio)
How it was run: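 FXR-UAS-bla HEK 293T cells carrying a UAS-driven beta-lactamase reporter were plated for 5 h at 37C/5% CO2, then exposed to DMSO-dissolved Tox21 10K compounds for 16 h at 37C. A LiveBLAzer B/G FRET substrate was loaded for 2 h at room temperature before fluorescence reading.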

[18] = qHTS assay to identify small molecule agonists of the farnesoid-X-receptor (FXR) signaling pathway - cell viability counter screen (AID 743218); note: nearly all actives have a fitted effect of over 45% in size
How it was run: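 Luminescence from CellTiter-Glo, read after 30 min at RT, reports viability of GeneBLAzer FXR-UAS-bla HEK 293T cells treated 16 h with compounds in the wells used for the beta-lactamase reporter.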

[19] = biological target: Retinoic acid receptor RXR-alpha (Homo sapiens) (UniProt P19793); experiment: qHTS assay to identify small molecule agonists of the RXR signaling pathway (AID 1159527; calls by dose curve; note: nearly all actives have a fitted effect of over 35% in size)
Retinoic acid receptor RXR-alpha (Homo sapiens), sequence (P19793 whole entry, looked up): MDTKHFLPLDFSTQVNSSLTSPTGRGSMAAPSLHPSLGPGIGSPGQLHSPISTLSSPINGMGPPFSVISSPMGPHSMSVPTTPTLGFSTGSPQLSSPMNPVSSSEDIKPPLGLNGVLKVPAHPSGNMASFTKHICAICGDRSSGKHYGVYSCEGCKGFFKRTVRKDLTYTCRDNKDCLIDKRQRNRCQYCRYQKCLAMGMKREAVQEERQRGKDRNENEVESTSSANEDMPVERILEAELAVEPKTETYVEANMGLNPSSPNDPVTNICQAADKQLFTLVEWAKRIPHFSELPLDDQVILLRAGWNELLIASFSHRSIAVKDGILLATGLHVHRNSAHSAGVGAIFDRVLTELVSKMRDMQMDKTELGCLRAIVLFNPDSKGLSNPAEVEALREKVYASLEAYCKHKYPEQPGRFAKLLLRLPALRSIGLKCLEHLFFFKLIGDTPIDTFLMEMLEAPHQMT
How it was run: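 Compounds in DMSO were added to RXR-alpha-UAS-bla HEK 293T cells kept in 2% charcoal-stripped serum, and incubated 16 hr at 37 C with 5% CO2. Reporter signal came from a 2 hr B/G FRET substrate step.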

Measured: Potency

COC(=O)C(C)Oc1ccc(Oc2ncc(C(F)(F)F)cc2Cl)cc1 (stereo not drawn)
inactive: [1] | [2] | [3] | [4] | [5] | [6] | [7] | [8] | [9] | [10] | [11] | [12] | [13] | [14] | [15]

O=C(O)COCCN1CCN(C(c2ccccc2)c2ccc(Cl)cc2)CC1 (stereo not drawn)
inactive: [1] | [2] | [3] | [4] | [16] | [17] | [5] | [6] | [7] | [8] | [9] | [10] | [12] | [13] | [14] | [15]

CCO[Si](CCCNC(N)=O)(OCC)OCC
inactive: [1] | [2] | [3] | [4] | [16] | [18] | [17] | [6] | [7] | [8] | [9] | [10] | [11] | [12] | [13] | [14] | [15] | [19]

O=C1CCc2ccccc2O1
inactive: [1] | [2] | [3] | [4] | [18] | [5] | [6] | [7] | [8] | [9] | [10] | [12] | [14] | [15]

NCCS(=O)(=O)O
inactive: [1] | [3] | [5] | [6] | [7] | [8] | [9] | [10] | [12] | [13] | [14] | [15] | [19]

C=CC(C)(O)CCC=C(C)C (stereo not drawn)
inactive: [1] | [3] | [16] | [17] | [6] | [7] | [8] | [9] | [10] | [12] | [14] | [15]

C=CCCCCCCCCCC
inactive: [1] | [2] | [3] | [4] | [18] | [5] | [8] | [9] | [10] | [11] | [12] | [13] | [14] | [15] | [19]

Cc1ccc(C(C)(C)C)cc1
inactive: [1] | [2] | [3] | [4] | [18] | [5] | [6] | [7] | [8] | [9] | [10] | [11] | [12] | [13] | [14] | [15] | [19]

CCCCCCCCCCC(CO)CCCCCCCC (stereo not drawn)
inactive: [1] | [2] | [3] | [4] | [6] | [7] | [8] | [9] | [10] | [11] | [12] | [14] | [15] | [19]

Cc1ccc(S(=O)(=O)O)cc1C
inactive: [1] | [2] | [3] | [4] | [18] | [6] | [7] | [8] | [9] | [10] | [11] | [12] | [14] | [15]

CNC[C@H](O)c1ccc(O)c(O)c1
inactive: [1] | [3] | [6] | [7] | [8] | [9] | [10] | [12] | [13] | [14] | [15]

CN(Cc1cnc2nc(N)nc(N)c2n1)c1ccc(C(=O)N[C@@H](CCC(=O)O)C(=O)O)cc1
inactive: [17] | [10] | [12] | [13] | [14] | [15]
active: [16] 376 nM | [8] 30.9 nM and 188 nM | [9] 213 nM
